Assay outcomes: PubChem, several laboratories
NLRP3 yeast inh = blocks the NALP3 inflammasome reconstituted in yeast. Yeast reconstituted NLRP3/ASC/caspase-1, beta-gal luminescence, 24 h. inhibition, % at 10 µM. 330,000 tested, 0.39% active. AID 2825;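 active = inhibition of 50% or more; inactive = inhibition below 50%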;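 also: plate controls were induced DMSO wells for no effect and uninduced yeast grown without galactose for full effect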
NALP1 inh = inhibitors of NALP1 inflammasome in yeast | 280,000 tested, 0.61% active | inhibition, % at 10 µM | S. cerevisiae NALP1/ASC/caspase-1 growth, X-gal OD620, 72 h | AID 2071; in the data active = inhibition mostly above about 24%, no sharp cut-off; inactive = mostly below about 32%
tim23-1 inh = growth inhibitors of tim23-1 mutant yeast. inhibition, % at 20 µM. AID 463212. 330,000 tested, 1.3% active. S. cerevisiae tim23-1 growth, BacTiter-Glo luminescence, 24 h;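 active = growth inhibition of the mutant yeast at or above 50%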;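 also: temperature-sensitive mutant grown at 25 °C; plate controls were DMSO-treated mutant yeast for no effect and medium wells lacking yeast for full effect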
tim10-1 inh = inhibits growth of tim10-1 mutant yeast; AID 463190; inhibition, % at 20 µM; 330,000 tested, 2.2% active; S. cerevisiae tim10-1 ts strain growth, BacTiter-Glo, 24 h;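 active = inhibition of at least 40%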;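 also: mutant grown at 25 °C; 0% = DMSO wells with yeast and 100% = wells holding no yeast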
V-ATPase pHluor = alters yeast V-ATPase proton transport | S. cerevisiae, pHLuorin cytosolic pH fluorescence | response, % at 10 µM | 350,000 tested, 0.37% active; in the data active = response mostly above about 7.3%, no sharp cut-off; inactive = mostly below about 5.4%; also: actives read high
TIM10 inh = growth inhibitors of TIM10 yeast strain | 330,000 tested, 1.4% active | AID 463195 | inhibition, % at 10 µM | S. cerevisiae TIM10 strain growth, BacTiter-Glo luminescence, 24 h;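 active = inhibition of 40% or more at the single tested concentration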;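 also: wild-type TIM10 isogenic control strain grown at permissive 25 °C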
NALP3 yeast conf = confirmation of NALP3 inhibitors in yeast; shares compounds with NLRP3 yeast inh; yeast expressing human NALP3, luminescence; inhibition, % at 10 µM; 1,300 tested, 81% active; in the data active = inhibition above about 48%
Casp1 ASC ctr = active in yeast caspase-1-ASC counter-screen for NALP3 inhibitors. shares compounds with NLRP3 yeast inh. yeast expressing Caspase-1-ASC, luminescence counter screen. inhibition, % at 10 µM. 1,000 tested, 66% active
NALP3 retest = retest-confirmed inhibitor of NALP3 in yeast. inhibition, % at 10 µM. yeast expressing human NALP3, luminescence read-out. AID 488794. shares compounds with NLRP3 yeast inh. 1,000 tested, 53% active
tim10-1 confirm = tim10-1 yeast growth inhibition, confirmed; shares compounds with tim10-1 inh; 7,400 tested, 56% active; AID 463213; inhibition, % at 20 µM; S. cerevisiae tim10-1 ts strain growth, BacTiter-Glo, 24 h;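 active = inhibition of yeast growth at or above a set limit in either of two repeat tests at 20 µM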;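 also: tim10-1 mutant grown at permissive 25 °C to find synthetic lethal compounds; 0% = DMSO yeast wells and 100% = medium wells without yeast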
tim10 confirm = confirmation of TIM10 yeast growth inhibitors; S. cerevisiae tim10 strain growth, BacTiter-Glo luminescence, 24 h; inhibition, % at 10 µM; AID 463215; shares compounds with TIM10 inh; 4,600 tested, 63% active;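 active = inhibition of yeast growth at or above a set limit in either of two replicates at 10 µM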;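 also: this counterscreen used the strain with wild-type TIM10; 0% = yeast with DMSO and 100% = medium wells lacking yeast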
tim23-1 confirm = tim23-1 yeast growth inhibition, confirmed; shares compounds with tim23-1 inh; S. cerevisiae tim23-1 growth, BacTiter-Glo luminescence, 24 h; AID 463218; inhibition, % at 20 µM; 4,400 tested, 83% active;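 active = inhibition above about 39% in either of two replicate wells at 20 µM, limit read from the data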;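 also: temperature-sensitive tim23-1 mutant grown at 25 °C; 0% = DMSO wells with yeast and 100% = medium wells without yeast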
Starred values were filed as active, the others as inactive; · = no result given. Compounds with a hit are over-represented: about 4.2% of the library has one in this group of screens. Rule as the data show it, unless noted: active = inhibition above about 50%; inactive = the rest.

SMILES | NLRP3 yeast inh | NALP1 inh | tim23-1 inh | tim10-1 inh | V-ATPase pHluor | TIM10 inh | NALP3 yeast conf | Casp1 ASC ctr | NALP3 retest | tim10 confirm | tim23-1 confirm | others
O=C(NC(=S)Nc1cnc2ccccc2c1)c1ccccc1 | 73* | -7 | 53* | 18 | 3 | 51* | 64* | 65* | 59* | 54* | 69*
Cc1c2ccccc2c(C)c2c1ccc1ccccc12 | 65* | · | 77* | 50* | -6 | 84* | 62* | · | · | 88* | 80* | tim10-1 confirm=47*
O=C(COc1ccc(Cl)cc1Cl)NC(=O)NC1CCCC1 | 12 | · | 49 | 35 | 1 | 12 | · | · | · | · | ·
Cc1cccc(NC(=O)c2cnc3ccccn3c2=O)c1 | 51* | · | 61* | 6 | -2 | 30 | 77* | · | · | · | 55*
O=C(CCN1CCC(c2cccs2)=N1)c1cccs1 | 90* | -4 | 63* | 41* | 3 | 63* | 90* | 96* | 87* | 69* | 84* | tim10-1 confirm=30
CC(=O)Nc1c(C)nn(C(C)=O)c1C | -5 | 20 | 6 | 3 | 0 | -3 | · | · | · | · | ·
CC(=O)Nc1ccc(S(=O)(=O)NNC(=O)C2CCCCC2)cc1 | 5 | -8 | -2 | -2 | -3 | -10 | · | · | · | · | ·
Cc1ccc(/C=N\Nc2cn[nH]c(=O)c2Cl)cc1 | 3 | 17 | 41 | 28 | 0 | 32 | · | · | · | · | ·
CC(C)(C)n1cnc2cc(NC(=O)c3cccs3)ccc21 | 57* | 11 | 53* | 25 | 1 | 61* | 74* | 60* | 45 | 55* | 71*
Cc1ccc(Nc2nc3nonc3[nH]c2=O)cc1Cl | 20 | 6 | 18 | 12 | 4 | 1 | · | · | · | · | ·
Cc1nc(NC(=O)c2ccccc2)nc2cc3c(cc12)OCO3 | 7 | 5 | 11 | 5 | -5 | -2 | · | · | · | · | ·
CCN(CC)c1ccc(/C=C2\SC(=O)N(C(C)C)C2=O)o1 | 52* | -13 | 60* | 62* | -3 | 57* | 44 | 56* | 49 | 64* | 74* | tim10-1 confirm=44*
Cc1ccc(C(=O)N/N=C/C=C/c2ccccc2)o1 | 11 | -18 | 30 | -49 | 5 | -12 | · | · | · | · | ·
CCOc1ccc(N/C=C/C(=O)c2ccccc2)c([N+](=O)[O-])c1 | 59* | 51* | 57* | 38 | 8 | 70* | -27 | · | · | -1 | 77*
CC1(C)CC(=O)c2cn3c(nc2C1)nc1ccccc13 | 9 | 4 | 1 | 16 | -7 | 1 | · | · | · | · | ·
Fc1ccccc1CSc1nnc(-c2cnccn2)n1Cc1ccco1 | -133 | -13 | 27 | 22 | 0 | 28 | -33 | · | · | · | ·
COc1ccccc1CNC(=O)CCn1c(=O)[nH]c2ccsc2c1=O | -4 | -4 | 9 | 9 | -2 | -11 | · | · | · | · | ·
CC1C/C(=C/c2cccs2)C(=O)/C(=C/c2cccs2)C1 (stereo unspecified) | 6 | 35 | 25 | 19 | -1 | 14 | · | · | · | · | ·
Nc1nc(-c2cc(-c3ccccc3)no2)cs1 | 56* | -4 | 80* | 26 | 3 | 51* | 75* | 64* | 61* | 58* | 75*
Cc1c(Cl)cccc1NC(=O)c1cccnc1 | 10 | 5 | 10 | -2 | -4 | -5 | · | · | · | · | ·
N#C/C(=C\c1ccc([N+](=O)[O-])cc1)c1ccccn1 | 55* | 12 | 65* | 46* | -1 | 52* | 56* | 39 | 49 | 57* | 58* | tim10-1 confirm=60*
O=C(NC(=S)Nc1ccccc1Br)C1CCCCC1 | 53* | · | 56* | 27 | -2 | 39 | 47 | 59* | 34 | · | 38
